The text below walks through data of ChEMBL document CHEMBL2218924, “A broad activity screen in support of a chemogenomic map for kinase signalling research and drug discovery” (Biochem J, 2013).

Test [1] has as its target Calcium/calmodulin-dependent protein kinase type 1 (Homo sapiens) (UniProt Q14012). The following applies: at 1 µM.
For test [2] the target is unchanged. The following applies: at 10 µM.
Test [3] addresses Calcium/calmodulin-dependent protein kinase type II subunit beta (Homo sapiens) (UniProt Q13554). The following applies: at 1 µM.
Test [4] has the same target. The conditions noted are these: at 10 µM.
Test [5] deals with Calcium/calmodulin-dependent protein kinase type II subunit gamma (Homo sapiens) (UniProt Q13555). The conditions noted are these: at 1 µM.
Chain of Calcium/calmodulin-dependent protein kinase type II subunit gamma (Homo sapiens) (Q13555 whole entry): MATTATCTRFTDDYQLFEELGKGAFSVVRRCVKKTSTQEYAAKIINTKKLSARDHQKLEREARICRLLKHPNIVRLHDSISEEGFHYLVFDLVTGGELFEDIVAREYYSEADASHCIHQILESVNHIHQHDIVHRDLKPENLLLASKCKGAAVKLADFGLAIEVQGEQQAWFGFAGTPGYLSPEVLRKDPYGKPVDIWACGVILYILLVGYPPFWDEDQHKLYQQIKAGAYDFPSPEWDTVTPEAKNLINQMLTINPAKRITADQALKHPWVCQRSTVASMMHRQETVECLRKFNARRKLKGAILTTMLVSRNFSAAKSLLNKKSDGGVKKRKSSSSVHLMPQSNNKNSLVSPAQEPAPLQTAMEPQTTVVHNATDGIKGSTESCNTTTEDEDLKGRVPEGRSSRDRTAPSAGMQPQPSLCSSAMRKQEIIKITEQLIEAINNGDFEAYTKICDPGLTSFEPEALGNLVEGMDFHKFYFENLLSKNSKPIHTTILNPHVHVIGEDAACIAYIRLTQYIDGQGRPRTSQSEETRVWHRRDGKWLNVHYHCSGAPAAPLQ
For test [6] the target is unchanged. The conditions noted are these: at 10 µM.
Test [7] has as its target Calcium/calmodulin-dependent protein kinase type II subunit delta (Homo sapiens) (UniProt Q13557). The conditions noted are these: at 1 µM.
The target is the same in test [8]. The conditions noted are these: at 10 µM.
Test [9] addresses T1, Calcium/calmodulin-dependent protein kinase type IV (Homo sapiens) (UniProt Q16566).
T1 sequence (whole entry): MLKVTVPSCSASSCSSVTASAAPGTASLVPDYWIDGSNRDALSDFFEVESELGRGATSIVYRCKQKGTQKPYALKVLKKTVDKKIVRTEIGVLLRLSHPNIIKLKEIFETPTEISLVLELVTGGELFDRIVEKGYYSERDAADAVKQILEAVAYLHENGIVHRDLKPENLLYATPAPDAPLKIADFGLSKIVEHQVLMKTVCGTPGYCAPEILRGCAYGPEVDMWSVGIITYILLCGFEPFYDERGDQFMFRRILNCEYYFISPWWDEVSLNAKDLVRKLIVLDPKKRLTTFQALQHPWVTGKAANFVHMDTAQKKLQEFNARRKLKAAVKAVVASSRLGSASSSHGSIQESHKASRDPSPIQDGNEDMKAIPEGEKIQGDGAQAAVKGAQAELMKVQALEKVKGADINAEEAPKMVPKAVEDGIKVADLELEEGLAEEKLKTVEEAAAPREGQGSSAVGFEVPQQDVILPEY
The conditions noted are these: at 10 µM.

Test [10] has as its target Death-associated protein kinase 1 (Homo sapiens) (UniProt P53355). The conditions noted are these: at 10 µM.
Test [11] addresses Death-associated protein kinase 2 (Homo sapiens) (UniProt Q9UIK4). The following applies: at 1 µM.
Test [12] has the same target. The conditions noted are these: at 10 µM.
For test [13], the target named is T2, Serine/threonine-protein kinase DCLK2 (Homo sapiens) (UniProt Q8N568).
T2 sequence (whole entry): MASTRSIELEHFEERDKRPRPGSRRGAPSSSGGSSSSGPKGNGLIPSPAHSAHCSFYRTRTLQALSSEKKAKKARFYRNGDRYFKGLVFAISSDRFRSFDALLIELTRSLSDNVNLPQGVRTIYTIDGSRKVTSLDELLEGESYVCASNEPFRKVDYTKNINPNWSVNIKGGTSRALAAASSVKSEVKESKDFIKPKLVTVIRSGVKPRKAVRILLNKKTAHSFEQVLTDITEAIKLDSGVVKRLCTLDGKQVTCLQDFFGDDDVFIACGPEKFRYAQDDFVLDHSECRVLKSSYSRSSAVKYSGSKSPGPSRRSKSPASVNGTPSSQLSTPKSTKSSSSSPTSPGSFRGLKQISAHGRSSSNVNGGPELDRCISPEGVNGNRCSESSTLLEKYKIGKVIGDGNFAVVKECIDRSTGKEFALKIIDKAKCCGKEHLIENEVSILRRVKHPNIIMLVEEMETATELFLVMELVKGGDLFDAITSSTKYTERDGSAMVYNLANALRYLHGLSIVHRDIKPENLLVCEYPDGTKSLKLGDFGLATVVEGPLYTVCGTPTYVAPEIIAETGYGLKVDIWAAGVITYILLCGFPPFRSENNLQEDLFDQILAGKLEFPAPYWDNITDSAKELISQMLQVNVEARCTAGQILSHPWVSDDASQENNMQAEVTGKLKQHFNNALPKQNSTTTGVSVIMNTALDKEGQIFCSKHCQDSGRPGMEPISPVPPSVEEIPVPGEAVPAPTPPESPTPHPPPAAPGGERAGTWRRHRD
The following applies: at 1 µM.

Test [14] deals with T2, Serine/threonine-protein kinase DCLK2 (Homo sapiens). The conditions noted are these: at 10 µM.
Test [15] concerns the target T3, Discoidin domain-containing receptor 2 (Homo sapiens) (UniProt Q16832).
T3 sequence (whole entry): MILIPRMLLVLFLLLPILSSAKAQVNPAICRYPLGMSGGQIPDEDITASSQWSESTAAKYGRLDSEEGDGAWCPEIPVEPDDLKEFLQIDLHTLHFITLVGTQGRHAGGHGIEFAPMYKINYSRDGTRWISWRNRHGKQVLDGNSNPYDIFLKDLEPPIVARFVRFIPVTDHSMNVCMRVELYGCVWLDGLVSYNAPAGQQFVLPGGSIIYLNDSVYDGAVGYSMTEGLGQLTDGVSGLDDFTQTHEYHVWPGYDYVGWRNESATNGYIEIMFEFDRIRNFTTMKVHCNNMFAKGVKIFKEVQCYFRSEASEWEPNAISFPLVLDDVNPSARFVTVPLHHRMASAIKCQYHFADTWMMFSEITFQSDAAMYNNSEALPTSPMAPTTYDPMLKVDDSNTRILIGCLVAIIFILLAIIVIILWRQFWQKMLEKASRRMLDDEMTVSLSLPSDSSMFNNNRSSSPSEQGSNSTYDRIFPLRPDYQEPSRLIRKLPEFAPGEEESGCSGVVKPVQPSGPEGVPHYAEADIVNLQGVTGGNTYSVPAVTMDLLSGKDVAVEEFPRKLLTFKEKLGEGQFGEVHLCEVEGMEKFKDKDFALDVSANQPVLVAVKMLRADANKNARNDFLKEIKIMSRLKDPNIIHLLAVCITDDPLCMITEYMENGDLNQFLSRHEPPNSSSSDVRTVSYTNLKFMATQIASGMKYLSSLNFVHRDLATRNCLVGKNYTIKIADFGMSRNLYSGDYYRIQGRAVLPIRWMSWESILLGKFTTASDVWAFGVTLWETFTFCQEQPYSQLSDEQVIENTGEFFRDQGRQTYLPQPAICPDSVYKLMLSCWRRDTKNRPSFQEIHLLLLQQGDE
The conditions noted are these: at 1 µM.

For test [16], the target named is T3, Discoidin domain-containing receptor 2 (Homo sapiens). The following applies: at 10 µM.
Test [17] has as its target T4, Serine/threonine-protein kinase 17A (Homo sapiens) (UniProt Q9UEE5).
T4 sequence (whole entry): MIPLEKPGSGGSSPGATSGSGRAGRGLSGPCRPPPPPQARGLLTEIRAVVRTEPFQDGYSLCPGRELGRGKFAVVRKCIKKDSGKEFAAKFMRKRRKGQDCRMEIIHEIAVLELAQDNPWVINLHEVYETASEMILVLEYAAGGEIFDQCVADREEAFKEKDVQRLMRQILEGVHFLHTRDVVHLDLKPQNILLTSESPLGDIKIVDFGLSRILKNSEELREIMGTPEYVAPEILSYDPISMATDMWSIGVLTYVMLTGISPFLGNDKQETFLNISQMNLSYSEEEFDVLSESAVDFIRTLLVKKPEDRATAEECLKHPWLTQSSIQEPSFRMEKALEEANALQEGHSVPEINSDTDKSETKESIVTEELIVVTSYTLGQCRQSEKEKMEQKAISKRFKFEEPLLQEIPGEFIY
The conditions noted are these: at 1 µM.

The target of test [18] is T5, Myotonin-protein kinase (Homo sapiens) (UniProt Q09013).
T5 sequence (whole entry): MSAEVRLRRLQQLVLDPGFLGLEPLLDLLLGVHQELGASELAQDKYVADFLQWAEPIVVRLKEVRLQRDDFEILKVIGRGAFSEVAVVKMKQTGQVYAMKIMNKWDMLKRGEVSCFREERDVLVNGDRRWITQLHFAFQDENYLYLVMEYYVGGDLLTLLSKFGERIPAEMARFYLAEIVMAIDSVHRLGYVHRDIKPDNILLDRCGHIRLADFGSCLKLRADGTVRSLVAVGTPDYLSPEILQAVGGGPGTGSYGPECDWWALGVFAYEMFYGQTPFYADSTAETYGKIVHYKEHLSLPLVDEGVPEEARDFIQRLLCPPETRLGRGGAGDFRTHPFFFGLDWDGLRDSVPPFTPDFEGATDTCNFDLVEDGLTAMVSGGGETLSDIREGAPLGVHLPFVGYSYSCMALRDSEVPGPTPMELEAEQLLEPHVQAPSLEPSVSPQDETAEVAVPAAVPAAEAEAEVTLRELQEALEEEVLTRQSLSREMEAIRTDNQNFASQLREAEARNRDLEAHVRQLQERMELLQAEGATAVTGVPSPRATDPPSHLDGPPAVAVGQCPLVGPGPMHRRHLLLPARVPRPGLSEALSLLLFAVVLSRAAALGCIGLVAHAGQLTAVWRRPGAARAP
The following applies: at 1 µM.

In test [19] the target is T5, Myotonin-protein kinase (Homo sapiens). The following applies: at 10 µM.
Test [20] has as its target T1, Calcium/calmodulin-dependent protein kinase type IV (Homo sapiens). The following applies: at 1 µM.

Chain of Calcium/calmodulin-dependent protein kinase type II subunit beta (Homo sapiens) (Q13554 whole entry): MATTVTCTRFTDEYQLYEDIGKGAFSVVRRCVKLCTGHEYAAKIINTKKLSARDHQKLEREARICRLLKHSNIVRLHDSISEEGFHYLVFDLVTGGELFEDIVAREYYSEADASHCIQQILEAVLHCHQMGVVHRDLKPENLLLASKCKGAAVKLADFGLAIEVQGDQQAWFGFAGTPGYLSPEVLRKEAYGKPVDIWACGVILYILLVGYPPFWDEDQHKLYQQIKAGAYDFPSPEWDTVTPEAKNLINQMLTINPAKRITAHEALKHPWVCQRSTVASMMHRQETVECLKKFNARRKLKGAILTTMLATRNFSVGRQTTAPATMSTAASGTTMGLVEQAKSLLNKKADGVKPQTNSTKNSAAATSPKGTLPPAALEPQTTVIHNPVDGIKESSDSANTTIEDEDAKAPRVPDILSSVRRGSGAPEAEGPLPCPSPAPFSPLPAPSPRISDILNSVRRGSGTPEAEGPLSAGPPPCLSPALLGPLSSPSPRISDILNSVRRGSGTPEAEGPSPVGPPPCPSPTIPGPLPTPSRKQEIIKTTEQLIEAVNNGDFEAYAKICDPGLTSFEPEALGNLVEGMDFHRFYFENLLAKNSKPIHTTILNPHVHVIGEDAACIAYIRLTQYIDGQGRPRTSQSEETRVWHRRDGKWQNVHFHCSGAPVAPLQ
Chain of Calcium/calmodulin-dependent protein kinase type II subunit delta (Homo sapiens) (Q13557 whole entry): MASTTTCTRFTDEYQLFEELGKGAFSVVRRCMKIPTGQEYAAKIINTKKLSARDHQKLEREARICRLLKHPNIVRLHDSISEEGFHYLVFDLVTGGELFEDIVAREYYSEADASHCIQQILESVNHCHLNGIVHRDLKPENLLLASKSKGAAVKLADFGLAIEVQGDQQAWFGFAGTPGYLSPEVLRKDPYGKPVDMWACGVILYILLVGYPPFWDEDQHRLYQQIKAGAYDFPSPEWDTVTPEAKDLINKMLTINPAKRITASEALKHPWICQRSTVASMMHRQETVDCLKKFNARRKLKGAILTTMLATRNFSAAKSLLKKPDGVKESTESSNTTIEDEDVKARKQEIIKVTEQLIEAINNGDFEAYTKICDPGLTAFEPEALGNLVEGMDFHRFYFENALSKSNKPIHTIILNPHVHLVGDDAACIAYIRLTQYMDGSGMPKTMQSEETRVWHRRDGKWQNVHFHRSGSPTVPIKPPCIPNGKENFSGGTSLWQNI
Chain of Death-associated protein kinase 1 (Homo sapiens) (P53355 whole entry, looked up): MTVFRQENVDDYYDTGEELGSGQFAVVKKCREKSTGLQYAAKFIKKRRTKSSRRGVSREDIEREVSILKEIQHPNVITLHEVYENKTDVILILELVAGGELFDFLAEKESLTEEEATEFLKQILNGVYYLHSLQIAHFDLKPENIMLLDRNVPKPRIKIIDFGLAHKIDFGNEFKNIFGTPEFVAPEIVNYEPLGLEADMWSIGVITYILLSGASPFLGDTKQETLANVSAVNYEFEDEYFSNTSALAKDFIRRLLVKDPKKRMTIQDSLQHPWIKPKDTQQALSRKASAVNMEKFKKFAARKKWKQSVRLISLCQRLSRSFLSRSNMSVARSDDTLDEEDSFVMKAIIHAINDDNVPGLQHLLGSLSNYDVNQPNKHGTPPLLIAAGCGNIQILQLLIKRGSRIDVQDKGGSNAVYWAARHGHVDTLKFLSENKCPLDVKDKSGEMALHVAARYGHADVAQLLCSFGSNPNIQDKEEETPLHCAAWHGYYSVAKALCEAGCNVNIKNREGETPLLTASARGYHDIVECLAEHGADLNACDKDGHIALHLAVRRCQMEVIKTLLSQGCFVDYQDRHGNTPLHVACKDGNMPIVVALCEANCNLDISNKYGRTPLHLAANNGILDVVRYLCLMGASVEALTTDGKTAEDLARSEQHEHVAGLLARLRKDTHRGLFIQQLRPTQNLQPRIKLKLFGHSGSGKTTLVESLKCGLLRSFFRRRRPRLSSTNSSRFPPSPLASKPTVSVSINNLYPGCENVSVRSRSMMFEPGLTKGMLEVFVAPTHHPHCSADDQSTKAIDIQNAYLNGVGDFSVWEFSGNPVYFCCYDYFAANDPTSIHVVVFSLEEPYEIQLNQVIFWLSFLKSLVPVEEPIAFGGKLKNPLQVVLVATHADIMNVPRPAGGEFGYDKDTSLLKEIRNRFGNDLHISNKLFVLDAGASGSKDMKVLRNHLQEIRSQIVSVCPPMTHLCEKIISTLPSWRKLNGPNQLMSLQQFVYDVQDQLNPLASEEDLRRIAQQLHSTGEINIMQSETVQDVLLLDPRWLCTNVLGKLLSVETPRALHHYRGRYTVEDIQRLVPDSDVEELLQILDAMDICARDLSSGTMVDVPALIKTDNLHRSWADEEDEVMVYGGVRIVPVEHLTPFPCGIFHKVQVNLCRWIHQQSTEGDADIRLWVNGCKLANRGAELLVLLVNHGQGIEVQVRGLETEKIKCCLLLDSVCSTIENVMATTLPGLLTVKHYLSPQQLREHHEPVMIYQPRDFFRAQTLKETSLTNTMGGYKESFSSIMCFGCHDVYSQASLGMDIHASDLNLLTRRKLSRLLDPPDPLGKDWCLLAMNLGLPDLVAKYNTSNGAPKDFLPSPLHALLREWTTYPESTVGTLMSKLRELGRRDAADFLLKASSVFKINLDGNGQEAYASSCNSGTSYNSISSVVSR
Chain of Calcium/calmodulin-dependent protein kinase type 1 (Homo sapiens) (Q14012 whole entry, looked up): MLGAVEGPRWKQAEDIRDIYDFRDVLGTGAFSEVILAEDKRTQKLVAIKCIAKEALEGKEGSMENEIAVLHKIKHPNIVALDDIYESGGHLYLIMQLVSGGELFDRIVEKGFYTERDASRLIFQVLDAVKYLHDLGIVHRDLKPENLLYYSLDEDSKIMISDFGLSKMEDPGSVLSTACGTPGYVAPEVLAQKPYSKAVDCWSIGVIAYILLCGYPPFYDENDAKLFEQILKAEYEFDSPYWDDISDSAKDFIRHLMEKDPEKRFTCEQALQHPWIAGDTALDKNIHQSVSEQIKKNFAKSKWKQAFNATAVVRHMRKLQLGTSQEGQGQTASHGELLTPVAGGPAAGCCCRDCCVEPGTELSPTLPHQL
Chain of Death-associated protein kinase 2 (Homo sapiens) (Q9UIK4 whole entry, looked up): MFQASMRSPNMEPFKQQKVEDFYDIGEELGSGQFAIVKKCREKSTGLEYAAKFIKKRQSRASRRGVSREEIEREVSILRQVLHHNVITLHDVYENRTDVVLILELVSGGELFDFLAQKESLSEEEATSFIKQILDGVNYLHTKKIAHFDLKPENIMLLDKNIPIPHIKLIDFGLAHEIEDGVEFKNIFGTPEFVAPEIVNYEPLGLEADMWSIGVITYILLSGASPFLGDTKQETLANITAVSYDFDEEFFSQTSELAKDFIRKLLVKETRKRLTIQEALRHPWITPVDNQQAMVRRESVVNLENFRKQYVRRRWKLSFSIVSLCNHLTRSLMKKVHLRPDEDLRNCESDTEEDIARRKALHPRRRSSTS

As for `O=c1cc(N2CCOCC2)oc2c1ccc1ccccc12`, the residual activity in [1] was found to be 104%; in test [2], 72%; in test [3] it was 103%; in [4], 72%; in test [5], 104%; in test [6], 81%. The residual activity in test [7] came out at 99%; in test [8] it was 75%; in [9], 103%; in [10], 84%; in test [11], 92%; in test [12] it was 80%. The residual activity in test [13] turned out to be 83%; in test [14], 87%; in [15], 106%; in test [16] it was 105%; in test [17], 92%.
On to `NC(=O)c1ccc(-c2nc(-c3ccc4c(c3)OCCO4)c(-c3ccccn3)[nH]2)cc1`, for which the residual activity turned out to be 91% in test [1]; 73% in test [2]; 88% in test [4]; 100% in [7]; 98% in test [8]; 78% in [10]. Further, the residual activity stood at 98% in [15]; 97% in test [16]; 93% in test [18]; 97% in [19]; 89% in test [17].
In the case of `CC(C)N(CCC(=O)c1ccc2ccccc2c1)Cc1ccccc1`, the residual activity worked out at 100% in test [1]; 80% in test [2]; 88% in [3]; 84% in test [4]; 76% in [10]; 80% in test [13]. The residual activity in [14] amounted to 80%; in [19] it was 131%.
Regarding `Nc1ncnc2[nH]nc(Nc3ccc(F)cc3)c12`, the residual activity in test [1] is 91%; in test [2], 72%; in test [3], 67%; in [4], 20%; in test [6] it was 30%; in test [7] it was 77%. The residual activity in test [8] was determined as 26%; in test [20] it was 100%; in [9], 104%; in test [11] it was 99%; in test [12], 100%; in test [13], 107%. The residual activity in [14] was 96%; in [15], 95%; in test [16], 92%; in test [17], 45%.
With `Cn1c2ccccc2c2c3c(c4c5ccccc5n(CCC#N)c4c21)CNC3=O`, the residual activity in [1] was 80%; in test [2] it was 32%; in [3] it was 11%; in [4], 10%; in test [5], 2%; in [6], -5%. For the same molecule, the residual activity in test [7] is 1%; in [8] it was 1%; in test [20] it was 100%; in test [9], 58%; in [10] it was 73%; in test [11] it was 93%. For the same molecule, the residual activity in test [12] was determined as 105%; in test [13] it was 56%; in test [14], 60%; in test [18], 121%; in test [19], 114%; in test [17] it was 36%.
`NCCNc1ncc(C(N)=O)c(Nc2cccc(C(F)(F)F)c2)n1`: the residual activity in [1] was 20%; in test [2], -5%; in [3] it was 73%; in test [4], 23%; in test [5] it was 55%; in test [6], 3%. The residual activity in test [7] is 51%; in [8], 9%; in test [20], 114%; in test [9], 72%; in [13] it was 73%; in test [14] it was 66%.
`O=C1Cc2c([nH]c3ccc(Br)cc23)-c2ccccc2N1`: the residual activity in test [1] is 94%; in test [2], 74%; in [3], 81%; in test [4], 57%; in test [7], 58%; in test [8] it was 16%. For the same molecule, the residual activity in test [18] was 97%; in [19] it was 83%; in test [17] it was 76%.

A word on the residual activity: it is the signal under treatment as a percentage of the control signal.
